Molecules are shown by their SMILES. For part of these data: Potency and affinity values are given separately.

Holding throughout (parameters): scale not given: direction of the effect not stated beside the values
For assay [1], the target named is Protein translocase subunit SecA (Escherichia coli (strain K12)) (UniProt P10408). Briefly: Assay to Identify E. coli SecA ATPase Inhibitors. It is filed as functional. The settings on record: 30 µM.
The target of assay [2] is T1, Ubiquitin-activating enzyme e1, putative (Leishmania donovani (strain BPK282A1)) (UniProt E9BSI1).
T1 sequence (whole entry): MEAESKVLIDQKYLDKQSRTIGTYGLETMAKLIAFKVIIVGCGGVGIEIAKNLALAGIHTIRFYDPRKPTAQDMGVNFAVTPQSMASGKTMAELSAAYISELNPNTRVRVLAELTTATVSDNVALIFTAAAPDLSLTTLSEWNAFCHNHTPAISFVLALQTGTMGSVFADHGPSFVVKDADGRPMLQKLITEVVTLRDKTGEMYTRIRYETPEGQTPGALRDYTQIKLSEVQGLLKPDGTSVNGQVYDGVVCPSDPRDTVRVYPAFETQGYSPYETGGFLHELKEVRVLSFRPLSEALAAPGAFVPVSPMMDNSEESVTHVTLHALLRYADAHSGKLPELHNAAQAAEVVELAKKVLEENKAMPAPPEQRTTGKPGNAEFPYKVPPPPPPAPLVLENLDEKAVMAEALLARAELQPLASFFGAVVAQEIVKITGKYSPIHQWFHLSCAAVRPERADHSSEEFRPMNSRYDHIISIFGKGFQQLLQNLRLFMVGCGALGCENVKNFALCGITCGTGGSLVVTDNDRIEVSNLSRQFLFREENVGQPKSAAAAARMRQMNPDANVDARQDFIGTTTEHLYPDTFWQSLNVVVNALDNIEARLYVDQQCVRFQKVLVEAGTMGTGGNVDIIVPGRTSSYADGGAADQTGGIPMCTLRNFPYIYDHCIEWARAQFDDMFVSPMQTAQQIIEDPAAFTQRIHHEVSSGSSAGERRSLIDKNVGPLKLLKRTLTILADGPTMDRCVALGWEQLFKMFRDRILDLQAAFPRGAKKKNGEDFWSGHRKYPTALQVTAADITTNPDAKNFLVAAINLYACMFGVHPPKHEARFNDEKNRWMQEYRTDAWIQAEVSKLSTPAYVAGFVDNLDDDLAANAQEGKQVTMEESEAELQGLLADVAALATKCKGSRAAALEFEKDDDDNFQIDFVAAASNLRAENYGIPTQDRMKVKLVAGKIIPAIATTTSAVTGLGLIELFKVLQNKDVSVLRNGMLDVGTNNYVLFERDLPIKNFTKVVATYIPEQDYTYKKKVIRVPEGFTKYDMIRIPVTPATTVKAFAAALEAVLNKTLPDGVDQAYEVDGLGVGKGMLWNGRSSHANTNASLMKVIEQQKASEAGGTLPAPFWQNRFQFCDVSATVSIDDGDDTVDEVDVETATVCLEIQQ
Briefly: Leishmania donovani Ubiquitin Activating Enzyme (LdE1). Type of assay: functional. The settings on record: 30 µM.

Assay [3] concerns the target AMP-activated protein kinase, AMPK (Homo sapiens) (UniProt P54646+O43741+P54619+Q9UGJ0+Q9Y478+Q13131+Q9UGI9). In words: AMP-dependent Kinase enzyme assay. An in vitro enzyme assay that detects ADP turnover that is directly proportional to AMPK activity. This uses naive AMPK that is activated during the assay with MK-8722. The settings on record: 30 µM. It is filed as functional.

Assay [4] has as its target Sialic acid-binding Ig-like lectin 9 (Homo sapiens) (UniProt Q9Y336). Briefly: Hs-Siglec9 ALPHAscreen SOP 20170721. The settings on record: 10 µM.
Another assay deals with Trypanosoma cruzi. Briefly: Trypanosoma cruzi phosphomannomutase and mannose-1-phosphate guanylyltransferase assay. The settings on record: 10 µM. Type of assay: functional.
In assay [5] the target is T2, Arginase-2, mitochondrial (Homo sapiens) (UniProt P78540).
T2 sequence (whole entry): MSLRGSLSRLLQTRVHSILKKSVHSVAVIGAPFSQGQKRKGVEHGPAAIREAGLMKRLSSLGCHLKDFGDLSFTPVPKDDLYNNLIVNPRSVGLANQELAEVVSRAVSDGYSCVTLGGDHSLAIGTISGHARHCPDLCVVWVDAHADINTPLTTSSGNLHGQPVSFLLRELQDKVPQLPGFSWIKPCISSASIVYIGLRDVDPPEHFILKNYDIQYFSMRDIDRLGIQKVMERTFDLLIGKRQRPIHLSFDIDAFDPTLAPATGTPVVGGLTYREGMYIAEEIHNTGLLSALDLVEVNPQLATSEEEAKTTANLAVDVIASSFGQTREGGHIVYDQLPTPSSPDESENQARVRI
In words: in vitro enzyme assay to detect the production of urea directly proportional to the activity of Arginase II. Further: in the data most compounds retested in dose-response had high values. Particulars: 33.3 µM. It is filed as functional.

The target in assay [6] is T3, Proteasome subunit beta (Trypanosoma cruzi) (UniProt O96673).
T3 sequence (whole entry): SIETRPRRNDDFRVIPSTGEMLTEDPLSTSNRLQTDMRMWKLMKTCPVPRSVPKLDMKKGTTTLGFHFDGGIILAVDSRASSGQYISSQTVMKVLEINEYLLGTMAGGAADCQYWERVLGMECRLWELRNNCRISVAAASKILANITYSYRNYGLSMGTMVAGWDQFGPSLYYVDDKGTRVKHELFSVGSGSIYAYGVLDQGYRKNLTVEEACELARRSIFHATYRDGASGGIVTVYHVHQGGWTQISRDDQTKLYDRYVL
In words: Trypanosoma cruzi proteasome chymotrypsin-like activity (TcProtChymo) assay. Further: in the data most compounds retested in dose-response had high values. Type of assay: functional. Particulars: 9.37 µM.

A further assay is filed under the species Homo sapiens. In words: To identify inhibition of the IFN signalling (Jak-Stat) pathway via expression of an eGFP reporter gene under the control of an IFN-stimulated response element (ISRE) containing MxA promoter. Type of assay: functional. The settings on record: 30 µM.
For assay [7], the target named is T4, Tyrosyl-tRNA synthetase, putative (Trypanosoma cruzi (strain CL Brener)) (UniProt Q4DSP6).
T4 sequence (whole entry): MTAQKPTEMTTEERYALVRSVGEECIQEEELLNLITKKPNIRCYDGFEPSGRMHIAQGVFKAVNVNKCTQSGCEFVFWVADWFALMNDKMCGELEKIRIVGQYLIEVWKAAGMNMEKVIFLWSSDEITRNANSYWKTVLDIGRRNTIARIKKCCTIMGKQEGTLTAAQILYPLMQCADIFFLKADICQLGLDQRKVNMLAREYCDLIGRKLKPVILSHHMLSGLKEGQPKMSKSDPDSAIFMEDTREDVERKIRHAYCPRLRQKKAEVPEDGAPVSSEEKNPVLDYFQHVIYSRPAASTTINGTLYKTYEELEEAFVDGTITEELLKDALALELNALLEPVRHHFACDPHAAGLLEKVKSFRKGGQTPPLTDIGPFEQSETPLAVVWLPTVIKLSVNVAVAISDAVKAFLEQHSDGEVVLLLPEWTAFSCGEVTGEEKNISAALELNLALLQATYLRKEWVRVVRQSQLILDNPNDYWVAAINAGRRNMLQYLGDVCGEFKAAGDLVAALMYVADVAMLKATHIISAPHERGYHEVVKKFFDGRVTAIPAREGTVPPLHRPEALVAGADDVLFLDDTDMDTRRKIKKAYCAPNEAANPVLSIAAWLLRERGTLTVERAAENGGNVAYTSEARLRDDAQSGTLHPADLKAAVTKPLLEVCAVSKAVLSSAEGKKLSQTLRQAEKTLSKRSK
Briefly: Trypanosoma cruzi tyrosyl tRNA synthetase (TcYRS) _High Tyrosine SOP. Further: in the data most compounds retested in dose-response had high values. Type of assay: functional. The settings on record: 30 µM.

In assay [8] the target is T4, Tyrosyl-tRNA synthetase, putative (Trypanosoma cruzi (strain CL Brener)). In words: Trypanosoma cruzi tyrosyl tRNA synthetase (TcYRS) SOP. Particulars: 30 µM. Type of assay: functional.
For assay [9], the target named is Chromo domain-containing protein 1 (Saccharomyces cerevisiae (strain ATCC 204508 / S288c) (Baker's yeast)) (UniProt P32657). Briefly: ScCHD-1 Enzyme Inhibition Assay. Further: in the data most compounds retested in dose-response had high values. It is filed as functional. Particulars: 30 µM.
Sequence of Chromo domain-containing protein 1 (Saccharomyces cerevisiae (strain ATCC 204508 / S288c) (Baker's yeast)) (P32657 whole entry, the tested form may be a part): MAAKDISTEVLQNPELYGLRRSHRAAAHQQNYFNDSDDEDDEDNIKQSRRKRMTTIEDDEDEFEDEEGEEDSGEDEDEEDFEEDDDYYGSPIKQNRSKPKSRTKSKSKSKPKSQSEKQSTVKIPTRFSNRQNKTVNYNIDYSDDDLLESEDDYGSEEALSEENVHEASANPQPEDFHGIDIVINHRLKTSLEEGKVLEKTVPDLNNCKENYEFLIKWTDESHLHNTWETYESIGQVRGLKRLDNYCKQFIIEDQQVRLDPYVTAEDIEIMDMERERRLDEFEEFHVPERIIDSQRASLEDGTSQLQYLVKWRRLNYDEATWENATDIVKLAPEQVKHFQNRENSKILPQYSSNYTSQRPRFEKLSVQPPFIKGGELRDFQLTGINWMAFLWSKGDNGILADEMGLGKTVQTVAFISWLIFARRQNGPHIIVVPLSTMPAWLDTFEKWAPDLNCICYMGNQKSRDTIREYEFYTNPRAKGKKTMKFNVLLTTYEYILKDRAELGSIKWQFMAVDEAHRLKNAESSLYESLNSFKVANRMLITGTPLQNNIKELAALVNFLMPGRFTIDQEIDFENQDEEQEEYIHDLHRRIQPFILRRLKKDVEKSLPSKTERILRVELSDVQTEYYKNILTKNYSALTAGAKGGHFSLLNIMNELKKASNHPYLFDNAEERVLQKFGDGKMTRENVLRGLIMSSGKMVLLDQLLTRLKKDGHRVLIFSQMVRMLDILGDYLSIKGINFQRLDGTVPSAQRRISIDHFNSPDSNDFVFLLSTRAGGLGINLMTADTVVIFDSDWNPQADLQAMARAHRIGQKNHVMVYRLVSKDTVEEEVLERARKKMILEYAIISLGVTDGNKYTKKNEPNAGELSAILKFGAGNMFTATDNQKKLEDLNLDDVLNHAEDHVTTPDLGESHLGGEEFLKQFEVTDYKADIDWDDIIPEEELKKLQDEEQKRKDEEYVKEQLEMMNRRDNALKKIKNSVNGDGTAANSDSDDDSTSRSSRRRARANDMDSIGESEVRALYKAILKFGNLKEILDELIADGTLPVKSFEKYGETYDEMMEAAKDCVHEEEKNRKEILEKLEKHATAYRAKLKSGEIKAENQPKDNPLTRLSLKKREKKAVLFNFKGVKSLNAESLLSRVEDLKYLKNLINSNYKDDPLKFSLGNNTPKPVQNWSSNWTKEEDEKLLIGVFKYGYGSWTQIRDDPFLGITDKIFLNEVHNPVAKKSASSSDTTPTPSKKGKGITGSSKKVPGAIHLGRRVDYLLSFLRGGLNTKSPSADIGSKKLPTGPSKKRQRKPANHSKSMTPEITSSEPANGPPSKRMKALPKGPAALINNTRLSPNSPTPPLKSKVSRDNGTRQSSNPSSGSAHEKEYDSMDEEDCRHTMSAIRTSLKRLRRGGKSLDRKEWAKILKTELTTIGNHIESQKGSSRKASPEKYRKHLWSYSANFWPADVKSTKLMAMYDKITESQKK

Sequence of Sialic acid-binding Ig-like lectin 9 (Homo sapiens) (Q9Y336 whole entry): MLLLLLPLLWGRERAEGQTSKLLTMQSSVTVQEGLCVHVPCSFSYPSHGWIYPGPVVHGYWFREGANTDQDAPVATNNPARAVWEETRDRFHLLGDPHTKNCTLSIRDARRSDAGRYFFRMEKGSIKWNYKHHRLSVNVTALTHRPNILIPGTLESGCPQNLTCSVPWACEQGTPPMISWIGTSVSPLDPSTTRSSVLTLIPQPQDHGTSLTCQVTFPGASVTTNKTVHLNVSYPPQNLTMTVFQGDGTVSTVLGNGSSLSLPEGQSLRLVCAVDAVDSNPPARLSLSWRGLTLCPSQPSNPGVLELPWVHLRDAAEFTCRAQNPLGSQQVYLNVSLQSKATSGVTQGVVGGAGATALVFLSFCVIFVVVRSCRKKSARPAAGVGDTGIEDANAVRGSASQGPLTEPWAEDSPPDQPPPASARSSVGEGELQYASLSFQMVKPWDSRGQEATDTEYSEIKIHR
Sequence of Protein translocase subunit SecA (Escherichia coli (strain K12)) (P10408 whole entry): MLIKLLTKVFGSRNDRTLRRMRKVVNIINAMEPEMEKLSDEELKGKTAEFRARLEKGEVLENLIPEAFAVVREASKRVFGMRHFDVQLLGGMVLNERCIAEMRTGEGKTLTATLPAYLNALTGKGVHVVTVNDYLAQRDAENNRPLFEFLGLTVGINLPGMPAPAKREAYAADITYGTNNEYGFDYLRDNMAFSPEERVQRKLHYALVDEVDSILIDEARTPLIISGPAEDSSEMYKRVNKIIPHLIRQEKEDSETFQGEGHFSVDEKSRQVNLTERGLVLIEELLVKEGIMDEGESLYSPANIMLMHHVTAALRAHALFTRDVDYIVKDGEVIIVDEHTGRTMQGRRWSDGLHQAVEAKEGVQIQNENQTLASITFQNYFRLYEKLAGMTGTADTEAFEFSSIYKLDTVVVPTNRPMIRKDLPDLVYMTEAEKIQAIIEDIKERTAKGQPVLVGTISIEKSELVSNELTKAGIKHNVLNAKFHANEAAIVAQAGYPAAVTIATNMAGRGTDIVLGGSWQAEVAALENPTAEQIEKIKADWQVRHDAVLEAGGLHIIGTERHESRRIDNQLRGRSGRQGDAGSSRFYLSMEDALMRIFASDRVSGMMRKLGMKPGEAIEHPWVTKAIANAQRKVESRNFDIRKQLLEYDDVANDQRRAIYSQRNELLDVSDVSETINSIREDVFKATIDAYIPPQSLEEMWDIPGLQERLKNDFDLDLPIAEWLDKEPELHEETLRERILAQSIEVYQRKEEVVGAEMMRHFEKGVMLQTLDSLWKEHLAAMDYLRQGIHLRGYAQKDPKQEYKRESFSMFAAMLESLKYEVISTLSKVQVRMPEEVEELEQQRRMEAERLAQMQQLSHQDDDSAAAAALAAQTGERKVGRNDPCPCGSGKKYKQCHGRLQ

As to `CCC(=O)Nc1ccc2c(c1)CN(C(=O)c1ccco1)CC2`, the Percent Effect was -1.48% in assay [1]; 15.6% in [2]; 8.06% in [3]; -13% in assay [4]; -1.48% with Trypanosoma cruzi; -1.94% in assay [5]. Also, the Percent Effect in assay [6] was 9.4%; in the assay filed under Homo sapiens, 33.1%; in assay [7], 3.17%; in assay [8], 14.1%; in assay [9], -8.67%.

For the molecule `CNc1cc2c(nn1)CCN(C(=O)c1ccoc1)C2`, the Percent Effect was -0.747% in assay [1]; 7.79% in assay [2]; 7.77% in assay [3]; -6.29% in assay [4]; -1.27% in the assay on Trypanosoma cruzi; 4% in assay [5]. In addition, the Percent Effect in assay [6] was 16.6%; in the assay filed under Homo sapiens it was 27%; in [7], 1.91%; in assay [8] it was -25.9%; in assay [9], -15%.

On to `COCc1cc(O)nc(C2CCCN(Cc3cc(OC)ccc3F)C2)n1` (centres undefined), for which the Percent Effect was -7.04% in assay [1]; 1.35% in [2]; 4.88% in assay [3]; 5.64% in [4]; -3.56% with Trypanosoma cruzi; -2.09% in assay [5]. Also, the Percent Effect in [6] is -0.312%; in the assay listed under Homo sapiens it was 16.7%; in assay [7] it was -2.15%; in assay [8], -1.3%; in assay [9] it was -9.01%.

For `CN(C)C(=O)N1CCN(Cc2noc(Cc3ccccc3)n2)CC1`, the Percent Effect in assay [1] is -2.44%; in [2] it was 0%; in assay [3], -1.46%; in assay [4], 6.32%; in the assay on Trypanosoma cruzi, -0.661%; in assay [5], -2.28%. In addition, the Percent Effect in [6] is -0.409%; in the assay listed under Homo sapiens, -0.594%; in assay [7], 2.46%; in [8], -3.8%; in [9], -2.99%.

Regarding `CCCS(=O)(=O)N1CCC2(CC1)CN(c1ccccn1)CCO2`, the Percent Effect in [1] is -4.44%; in [2], 4%; in [3], -4.84%; in assay [4] it was -5.06%; with Trypanosoma cruzi, -11%; in assay [5] it was -11.8%. The Percent Effect in assay [6] is 11.8%; in the assay filed under Homo sapiens, -5.14%; in assay [7] it was 0%; in [8], -2.56%; in [9], -7.42%.

For the molecule `Cc1cnn(CCNCc2ccc(F)cc2Cl)c1`, the Percent Effect in [1] was -3.52%; in [2], 8.11%; in [3], -1.08%; in assay [4], 10.9%; with Trypanosoma cruzi, -1.02%; in [5] it was 0.554%. Moreover, the Percent Effect is 10.9% in [6]; -9.92% in the assay listed under Homo sapiens; 1.98% in assay [7]; 13.4% in assay [8]; 1.6% in [9].

Turning to `Cc1ccc(-c2nc(CN3CCOC(Cn4cccn4)C3)cs2)o1` (centres undefined), the Percent Effect in [1] was 0.91%; in assay [2], 2.7%; in assay [3], -3.73%; in assay [4] it was 5.65%; in the assay on Trypanosoma cruzi it was 7.14%; in assay [5] it was 0.476%. Moreover, the Percent Effect was 12.4% in [6]; 4.23% in the assay listed under Homo sapiens; 2.65% in assay [7]; 9.76% in assay [8]; 0.401% in assay [9].

Consider `COc1ccc2c(c1)CN(Cc1nc3ccsc3c(=O)[nH]1)CC2`, for which the Percent Effect in assay [1] is -2.79%; in assay [2], -5.06%; in assay [3], -0.628%; in assay [4], 14.2%; in the assay on Trypanosoma cruzi, -1.79%; in [5] it was 1.9%. The Percent Effect in [6] was determined as 2.05%; in the assay filed under Homo sapiens, 24.5%; in [7], 3.45%; in assay [8] it was 1.27%; in assay [9], 21.3%.

On to `CCOc1cc(C(=O)N2CCCC(n3cncn3)C2)ccc1C` (centres undefined), for which the Percent Effect in [1] is 2.65%; in assay [2], -8.11%; in assay [3] it was 0.403%; in assay [4], -1.22%; with Trypanosoma cruzi it was -1.21%; in [5] it was 1.66%. In addition, the Percent Effect in [6] was -7.18%; in the assay filed under Homo sapiens, 4.36%; in assay [7], 0.99%; in [8], 1.22%; in assay [9], 11.6%.

The values above are taken from ChEMBL document CHEMBL3988442, “University of Dundee, Small-Polar-MMV Screening Library” (2021).
